# Compound activity: PubChem BioAssay, The Scripps Research Institute Molecular Screening Center
# Most compounds without a hit are left out; they make up all but 4.1% or so of the library.
# hcDAF-12 act: activates DAF-12 receptor from parasite H. contortus | hit rate 1.4% among 370,000 | AID 652067 | activation, % at 6.8 µM | HEK293 hcDAF-12 lit1-tk-luc reporter, luminescence; 0% DMSO, 100% Δ7-dafachronic acid;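 active = activation above the mean of all tested compounds plus 3 SD, cut at about 5.5% in these data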
# ssDAF-12 act: activators of S. stercoralis DAF-12 nuclear receptor | activation, % at 6.8 µM | HEK293 ssDAF-12/GRIP1 lit1-tk-luc reporter, luminescence; % of 3 µM dafachronic acid response | hit rate 1% among 370,000;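 active = activation above the mean over all tested compounds plus 3 SD, cut at about 0.9% in these data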
# DAX1 inh-1: NR0B1 (DAX1) inhibition; P51843; HEK293 Gal4-DAX1 luciferase reporter, luminescence; inhibition, % at 6.75 µM; hit rate 0.99% among 340,000;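 active = inhibition above the mean over all tested compounds plus 3 SD, cut at about 4.2% in these data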;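 note: inhibition shows as a rise in luminescence from relieved DAX1 repression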
# Target sequence (P51843 207-470 limits assumed): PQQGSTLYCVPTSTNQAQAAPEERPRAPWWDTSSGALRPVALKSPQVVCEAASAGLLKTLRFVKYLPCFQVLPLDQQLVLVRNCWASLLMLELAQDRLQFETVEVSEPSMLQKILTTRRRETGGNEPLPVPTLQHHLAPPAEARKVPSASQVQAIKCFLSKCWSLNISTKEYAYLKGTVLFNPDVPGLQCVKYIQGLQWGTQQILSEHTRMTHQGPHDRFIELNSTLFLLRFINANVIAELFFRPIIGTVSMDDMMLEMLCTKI
# DAX1 inh-2: inhibitors of DAX1 repression of SF-1 activated StAR promoter. hit rate 1.1% among 370,000. HEK293T StAR-luciferase reporter, SF-1/DAX-1 repression relief. inhibition, % at 6.8 µM;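 active = inhibition above the mean over all tested compounds plus 3 SD, cut at about 3.6% in these data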;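 note: higher inhibition means more luminescence from relief of DAX-1 repression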
# hgDAF12 agonist: hgDAF-12 agonism, primary luciferase screen; HEK293 GAL4-hgDAF12 UAS-luciferase reporter, agonist luminescence; normalized to butyrate control; activation, % at 6.8 µM; hit rate 1.8% among 370,000; AID 687014;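 active = activation above a cutoff set at the mean of all screened compounds plus 3 SD, cut at about 10% in these data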
# Hits are given with their value; - = inactive; . = no result given.
SMILES,hcDAF-12 act,ssDAF-12 act,DAX1 inh-1,DAX1 inh-2,hgDAF12 agonist
O=C(Oc1cccc(-c2cnc3ccccc3n2)c1)c1ccco1,6.5,-,-,-,-
O=S(=O)(c1ccc(OC(F)(F)F)cc1)N1CCCC(N2CCOCC2)C1 (centres undefined),-,-,4.6,-,-
O=C(Nc1nc(-c2ccc3c(c2)OCO3)cs1)C1CC1,-,-,-,-,11
CC#CCc1cc2ccccc2c(=O)o1,-,-,4.6,-,-
COC(=O)[C@H](C(C)C)N1CCc2nnn(Cc3ccccc3)c2-c2cc(F)ccc2S1(=O)=O,-,-,.,-,-
O=S(=O)(c1ccccc1Br)N(Cc1cn(Cc2ccccc2)nn1)C1CC1,-,-,.,-,-
COc1ccccc1C(=O)NNC(=O)c1ccc(C)cc1,-,-,-,-,-
Cc1ccc(NC(=O)CSc2nnc(-c3cccnc3)o2)c(C)c1,-,-,4.4,-,-
COc1ccc(S[C@]2(C(=O)N3CCN(c4ncccn4)CC3)CC(=O)N(c3ccccc3)[C@@H]2c2ccc(OC)cc2)cc1,-,-,.,-,-
COc1ccc(C)cc1S(=O)(=O)NCC(c1ccc2c(c1)OCO2)N1CCN(C)CC1 (centres undefined),-,-,-,3.7,-
Cc1ccc(-c2ocnc2C(=O)Nc2nc(C)cs2)cc1,-,1.9,5.4,-,-
O=C(O)Cn1c2c(c3ccccc31)CSc1ccc(Cl)cc1-2,7.5,-,-,-,-
Clc1ccc(-c2nc3ccccn3c2CN2CCCCC2)cc1,-,-,-,-,-
CSc1nc2ccc(S(=O)(=O)N3CCOCC3)cc2s1,5.8,-,-,-,-
COc1cc(C=Nn2c(-c3ccccc3F)n[nH]c2=S)ccc1OCc1ccccc1,-,-,.,-,-
CN(C)c1cccc(-c2nnc(SCCCC#N)o2)c1,-,-,-,-,11
O=C(Nc1ccccc1F)c1ccc(OCc2ccccc2)cc1,-,-,-,-,10.7
O=[N+]([O-])c1cccc(/C=N/n2cnnc2)c1,-,-,6.3,-,-
CC1OC(Nc2cccc3ccccc23)C(O)C(O)C1O (centres undefined),-,1.8,-,-,-
COc1ccc(CN2CCNC(=O)C2CC(=O)N(Cc2nccn2C)C(C)C)c(OC)c1 (centres undefined),-,-,4.4,-,-
O=C(Nc1ccc2ncccc2c1)Nc1ccc2ncccc2c1,-,-,-,-,-
COc1cc2c(c(OC)c1OC)-c1ccc(OC)c(=O)cc1C(NC(C)=O)CC2 (centres undefined),-,-,-,-,-
CN(C)S(=O)(=O)c1ccc(Cl)c(NC(=O)COc2ccccc2[N+](=O)[O-])c1,-,0.9,-,-,-
Cn1c(=O)c(-c2ccccc2N)nc2ccccc21,6.3,-,-,-,-
CCOc1ccc(Nc2ncnc3c2cnn3C)cc1,-,-,-,-,-
SMILES,hcDAF-12 act,ssDAF-12 act,DAX1 inh-1,DAX1 inh-2,hgDAF12 agonist
Cn1c(=O)c2[nH]c(SCC(=O)NCCc3ccc(F)cc3)nc2n(C)c1=O,-,-,.,-,-
O=C(Nc1ccccc1Cl)c1ccc(Cl)cc1Cl,-,-,-,-,-
CC(C)c1ccc(C(O)Cc2nc3ccccc3n2C)cc1 (centres undefined),-,-,4.6,-,-
O=C(NCc1cccs1)c1cccc2c(-c3ccc(F)c(F)c3)coc12,-,3.5,.,-,-
COC(=O)c1ccc(NC(=O)c2ccc(NS(=O)(=O)c3cccc4cccnc34)cc2)cc1,.,.,-,.,.
O=C(OCc1cn(Cc2c(F)cccc2F)nn1)N1CCCC1,-,-,.,-,-
CC1CC(C)CN(C(=O)CSc2nnc(-c3ccco3)o2)C1 (centres undefined),-,-,4.8,-,-
O=C(CC(=O)c1cc(Cl)ccc1O)c1ccccc1,-,-,-,-,12
O=C(Nc1ccc(NC(=O)c2ccco2)cc1)c1ccco1,-,-,-,4.4,-
O=C(NNC(=O)c1cc(-c2ccncc2)nc2ccccc12)c1cccc(Cl)c1,-,2.6,-,-,-
Cc1ccc(-c2nnn3c2nc(NCCc2ccc(S(N)(=O)=O)cc2)c2ccccc23)cc1,5.7,-,-,-,-
CC(=C/c1ccccc1)/C=N/n1c(C)n[nH]c1=S,-,-,4.7,-,-
O=C(Nc1ccc(C(F)(F)F)cc1)OC1CC2CC1[C@H]1CCCCN1[C@H]2Cc1ccccc1 (some centres undefined),-,-,.,-,-
Fc1ccc(CSc2nncn2NCc2ccccc2)cc1,-,-,6.9,-,-
O=C(Nc1ccc(N2CCCC2)cc1)c1ccc(Br)cc1,-,-,-,-,-
O=C(N/N=C/c1cccc(O)c1)c1csc2ccccc12,-,-,-,-,-
CCCCCCCCN1CN2Cc3ccc(C)cc3C2CS1(=O)=O (centres undefined),-,-,.,-,-
CCCOc1ccc(N2C(=O)CC(N3CCN(c4ccc([N+](=O)[O-])cc4)CC3)C2=O)cc1 (centres undefined),-,-,5.2,-,-
CCOc1ccc(CCNC(=O)c2cc3ccsc3n2C)cc1OC,-,-,.,-,-
COc1ccc(/C=C(\C#N)C(=O)Nc2ccccn2)cc1,-,-,-,-,-
CN(c1ccccc1)S(=O)(=O)c1ccc(C(=O)Nc2ncccc2O)cc1,-,-,-,-,-
COc1ccc(OC(=O)NCCc2ccccc2)cc1,-,-,-,-,13
Nc1nc(SCc2ccc(F)cc2)ns1,-,-,-,-,-
COc1ccc(-c2nc3n(c2C)CCC3)cc1,-,-,-,-,-
CCC(NC(=O)Cn1c(-c2ccccc2)cc(C(C)=O)c1C)c1ccccc1 (centres undefined),-,-,.,-,-
CCOC(=O)N1CCN(C(=O)C[C@H]2C[C@@]3(C(=O)OC)C(=C[C@H](C4CCCC4)O[C@@H]3C)N(CCC3=CCCCC3)C2=O)CC1,-,-,.,-,-
